From PubChem BioAssay (NCI)
About 83,000 compounds went through this panel and 20% of them were active in at least one assay; those are over-represented in the sample as a whole.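 Treatment: one concentration, 48 hours, 96-well format. Scoring: percent growth, with anything below 10 considered active.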 A number with no mark means an inactive call. Activity calls are given as the source filed them.

system: HT29 colon; assay: NCI-60 one-dose screen, 48 h (100 = growth as untreated, 0 = no growth, -100 = all killed); settings: 10 µM unless noted

Structure (SMILES)	growth
COc1nc2c(c(=O)n1C)N=C1c3ccccc3C(=O)C1C(c1ccccc1)N2 (configuration not stated)	104%
CC1=C(CC(=O)c2cccc([N+](=O)[O-])c2)C(=O)c2ccccc2C1=O	106%
O=C(Nc1ccc(-c2nc3cc4ccccc4cc3[nH]2)cc1)c1cccc(Br)c1	12.4%

system: SNB-75 CNS; assay: as above; settings: 10 µM unless noted

Structure (SMILES)	growth
CCOc1ccccc1CN1CCc2nc3cc(C(C)(C)C)[nH]n3c(=O)c2C1	105%
COc1ccc2sc(N(Cc3cccnc3)C(=O)c3ccc(C#N)cc3)nc2c1	74%
COc1cc(/C=C2\CN(S(=O)(=O)c3ccccc3)C/C(=C\c3cc(CN4CCCC4)c(O)c(OC)c3)C2=O)cc(CN2CCCC2)c1O	20.2%
Cc1c(C(=O)OCCO)cc(-c2ccc(Cl)cc2)n1-c1ccc(Cl)cc1Cl	82.3%
CC(=O)n1cc(-c2c[nH]c3ccccc23)c(-c2ccc(Cl)cc2)n1	80.9%
COc1cc(C=C2C(=O)N(C)C(=O)N(C)C2=O)cc(CN2CCCCC2)c1O	89.8%
O=C(CSc1nc2ccccc2c(=O)n1-c1ccccc1)Nc1ccc(C(=O)/C=C/c2ccc(Cl)cc2)cc1	114%
CCCCN1CCN(c2ccc3nc(-c4ccc5nc(-c6ccc(OC)c(OC)c6)[nH]c5c4)[nH]c3c2)CC1	6.59% (active)
CC(C)(C)c1ccc(C2CC(=O)C3=C(C2)Nc2ccccc2N(C(=O)c2ccccc2Cl)C3c2ccc(F)cc2)cc1 (configuration not stated)	66.4%
CCOC(=O)c1sc(-c2ccc(OS(=O)(=O)c3ccc(Br)s3)c(C=O)c2)nc1C	-5.48% (active)
CC(=O)Nc1nc2c(s1)CCc1c-2cn(S(=O)(=O)c2ccccc2)c1-c1ccccc1	82.8%
Clc1ccc(Oc2ccc(Nc3ncnc4onc(-c5ccccc5)c34)cc2)c(Cl)c1	83.5%
CCN1C(=O)N(CC)C2Nn3c(s/c(=C\c4ccccc4F)c3=O)=NC21 (configuration not stated)	55.1%
CCCCC1COc2cccc3c2N1C=C/C3=C\C(=O)N(C)c1ccccc1 (configuration not stated)	72.1%
COC(=O)/C(=C\c1c(-c2ccccc2)[nH]c2ccccc12)S(C)(=O)=O	-4.33% (active)
COC(=O)c1c2c(c(C)[n+]([O-])c1C)C(=O)C=C(NCc1ccccc1)C2=O	-71.5% (active)
c1ccc(CNc2nc(Nc3ccccc3)nc3ccccc23)cc1	-6.23% (active)
COc1ccc(/C=C/C(=O)c2c(C)nc3ccccc3c2/C=C/c2ccccc2)cc1O	24.9%
COc1ccc(OC)c(NC(=O)/C(C#N)=C/c2ccco2)c1	82.2%
COC(=O)/C(CCC=C(C)C)=C1\[C@@H](OC(C)=O)C[C@@]2(C)[C@H]1C[C@@H](O)[C@H]1[C@@]3(C)CC[C@H](NCCCNCCCCNCCCN)[C@@H](C)[C@@H]3CC[C@@]12C	93.4%

Structure (SMILES)	growth
O=C1c2cc(Br)ccc2Oc2cc([N+](=O)[O-])ccc2N1c1ccc(I)cc1F	89.5%
O=C(Nc1ccc(Br)cc1F)c1cc(I)ccc1O	-9.93% (active)
COc1ccc(-c2cn3c(C(=O)Nc4ccccc4Cl)c(-c4ccccc4)c4c3n2CCCC4)cc1	108%
CSc1nc2c(c(=O)[nH]1)N=C1c3ccccc3C(=O)C1C(c1ccccc1)N2 (configuration not stated)	34.3%
O=c1[nH]nnc2c1ncn2C1OC(CO)C(O)C1O (configuration not stated)	44.8%
O=Cc1c(OCc2cnnn2CC(=O)Nc2ccc(Cl)cc2)ccc2ccccc12	81.3%
O=C(c1nc2ccccc2[nH]1)C1[C@@H](c2cccc(O)c2)C2CC3CCCCC3N2[C@@]12C(=O)Nc1cc(Cl)ccc12 (some centres not stated)	27.2%
Nc1nc(N)c2c(n1)NC1(C=C(O)c3ccccc31)C1=C(N2)c2ccccc2C1=O (configuration not stated)	169%
COc1ccc(/C(C#N)=C/c2nc3c(N4CCOCC4)nc(Cl)nc3n2C)cc1OC	-7.9% (active)
COc1cccc2c1C=C1CCCCC3=Cc4c(OC)cccc4OC13O2	-18.1% (active)
COc1ccc(/C=C/C(=O)c2ccc(Nc3nc(NCCO)nc(Nc4ccc(Cl)cc4)n3)cc2)cc1	61.2%
O=NN(C(=O)NC1CCC(C(=O)O)CC1)C1CCC(C(=O)O)CC1 (configuration not stated)	84.1%
CN1CCN(Cc2ccc(NC(=O)c3cncc(C#Cc4nc(N)nc5[nH]ncc45)c3)cc2C(F)(F)F)CC1	85%
Nc1nc(-c2cnccn2)nn1-c1nc2ccccc2s1	96.4%
CCOC(=O)c1cc2c(n1Cc1cc(OC)cc(OC)c1)-c1oncc1CCC2	16.3%
CCOC(=O)c1c(Cl)c2c(n1Cc1ccccc1)-c1oncc1CCC2	69.1%
COc1nc2c(c(=O)n1C)N=C1c3ccccc3C(=O)C1C(c1ccccc1)N2 (configuration not stated)	84.6%
CC1=C(CC(=O)c2cccc([N+](=O)[O-])c2)C(=O)c2ccccc2C1=O	-84.6% (active)
O=C(Nc1ccc(-c2nc3cc4ccccc4cc3[nH]2)cc1)c1cccc(Br)c1	66.2%
